In PubChem BioAssay AID602438 (Sanford-Burnham Center for Chemical Genomics, 2012):
Hit rate of the full screen: of about 360,000 compounds, about 3,100 (0.86%) were called active.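 How the source made its calls: active means inhibition or corrected inhibition above about 18%, plus a signal ratio from 0.5 to 1.5 (limit read from the data, passing the limit was not always enough); inactive means the rest.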 The sample as a whole holds a higher share of actives than the screen did.

target: Neuropilin-1 (Homo sapiens) (UniProt O14786); experiment: NRP-1/CendR peptide interaction modulators – biochemical, fluorescence polarization, uHTS, primary screen (AID 602438); conditions: FAM-RPARPAR peptide binding to NRP-1, fluorescence polarization; at 25 µM; active compounds read high
Sequence (O14786 whole entry, looked up): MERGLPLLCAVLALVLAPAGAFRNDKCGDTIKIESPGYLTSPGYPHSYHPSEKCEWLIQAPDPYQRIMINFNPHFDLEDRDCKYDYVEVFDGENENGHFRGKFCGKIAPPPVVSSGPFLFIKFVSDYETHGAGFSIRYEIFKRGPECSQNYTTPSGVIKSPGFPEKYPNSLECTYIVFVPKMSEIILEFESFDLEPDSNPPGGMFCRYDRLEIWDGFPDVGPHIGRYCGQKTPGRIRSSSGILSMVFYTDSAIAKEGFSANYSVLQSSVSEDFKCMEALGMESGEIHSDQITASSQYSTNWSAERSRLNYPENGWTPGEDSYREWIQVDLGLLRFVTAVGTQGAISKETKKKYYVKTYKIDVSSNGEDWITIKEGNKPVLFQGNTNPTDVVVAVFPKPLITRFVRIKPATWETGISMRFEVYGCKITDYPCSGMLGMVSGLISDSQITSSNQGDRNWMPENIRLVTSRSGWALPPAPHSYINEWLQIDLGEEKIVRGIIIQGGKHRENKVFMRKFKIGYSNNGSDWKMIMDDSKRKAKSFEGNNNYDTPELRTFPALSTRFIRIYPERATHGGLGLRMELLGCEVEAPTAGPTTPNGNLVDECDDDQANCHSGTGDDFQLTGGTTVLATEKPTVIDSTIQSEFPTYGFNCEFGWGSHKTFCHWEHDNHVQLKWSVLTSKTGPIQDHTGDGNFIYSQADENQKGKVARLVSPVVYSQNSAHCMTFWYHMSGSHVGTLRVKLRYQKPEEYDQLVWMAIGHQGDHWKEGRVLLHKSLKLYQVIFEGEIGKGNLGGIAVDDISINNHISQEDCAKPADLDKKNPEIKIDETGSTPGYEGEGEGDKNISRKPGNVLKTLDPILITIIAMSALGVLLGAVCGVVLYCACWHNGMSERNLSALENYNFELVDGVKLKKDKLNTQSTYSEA

Question: With `Cc1cc(NS(=O)(=O)c2ccc(NC(=O)C(C)Oc3cccc(C)c3C)cc2)nc(C)n1` (centres undefined) as the compound, how does the inhibition read?
Answer: -7.8% (inactive)

Question: How did the inhibition turn out when `CCOC(=O)CN1CC23C=CC(O2)C(C(=O)Nc2ccc(F)cc2)C3C1=O` (centres undefined) was run?
Answer: -3.4% (inactive)

Question: For `CC(Oc1cc2oc(=O)c3c(c2cc1Cl)CCCC3)C(=O)NCc1ccncc1` (centres undefined), which inhibition is on record?
Answer: -1.5% (inactive)

Question: `CCOc1ccc(NC(=O)COc2ccc(C(=O)NC3CCCc4ccccc43)cc2OC)cc1` (centres undefined) was tested. Which inhibition did it give?
Answer: -6.4% (inactive)

Question: With `C[C@H]1CC[C@]2(O[C@@H](CCO)C[C@@H](O)[C@@H]2O)O1` as the compound, how does the inhibition read?
Answer: 13.5% (inactive)

Question: With `OCC[C@H]1C[C@H](O)[C@@H](O)[C@]2(CCCCO2)O1` as the compound, how does the inhibition read?
Answer: 28.3% (active)

Question: With `O=C(CSc1nnc(-c2cnccn2)n1Cc1ccco1)c1ccc(Cl)c(Cl)c1` as the compound, how does the inhibition read?
Answer: 3.3% (inactive)

Question: How did the inhibition turn out when `CC(=O)N1c2ccc(S(=O)(=O)N3CCC(C(=O)NCc4ccc(F)cc4)CC3)cc2CC1C` (centres undefined) was run?
Answer: -3.5% (inactive)

Question: Which inhibition does the source give for `CC1(C)NC(=O)N(CC(=O)N2CCN(S(=O)(=O)c3ccccc3F)CC2)C1=O` here?
Answer: -17.9% (inactive)

Question: For `CCCCC(=O)N(C)c1c(CC)nc2c(OCc3ccc(S(C)(=O)=O)cc3)cccn12`, which inhibition is on record?
Answer: 1.6% (inactive)

Question: For `O=C(CSc1n[nH]c(-c2cccnc2)n1)Nc1ccnc2ccccc12`, which inhibition is on record?
Answer: -6.1% (inactive)

Question: Which inhibition does the source give for `CCCn1c2ccccc2c2cnn(CC(=O)NCCCN3CCCCC3CC)c(=O)c21` (centres undefined) here?
Answer: 29.4% (active)

Question: Which inhibition does the source give for `Cc1ccc(S(=O)(=O)N2CCC(=O)N([C@H](COCc3ccccc3)C(C)C)CC2)cc1` here?
Answer: -3.6% (inactive)

Question: `CN(C)c1ccc2c(=O)[nH][nH]c(=O)c2c1` was tested. Which inhibition did it give?
Answer: 11.3% (inactive)

Question: Which inhibition does the source give for `O=C(CSc1nnc2n1CCCN2)c1ccccc1` here?
Answer: -7.7% (inactive)

Question: For `COc1ccccc1OCCC(=O)OCC(=O)NCc1ccccc1`, which inhibition is on record?
Answer: 31.3% (active)

Question: With `Cc1ccc(OCC(=O)N2CCN(C(=O)c3cccnc3)CC2)cc1` as the compound, how does the inhibition read?
Answer: 6.1% (inactive)

Question: How did the inhibition turn out when `C=CCOc1cccc(CNn2cn[nH]c2=S)c1` was run?
Answer: -0.4% (inactive)

Question: With `CC1(C)CN(c2ccc(-c3ccnc4ncnn34)cc2)C1=O` as the compound, how does the inhibition read?
Answer: 9.3% (inactive)

Question: Which inhibition does the source give for `COc1cc2c(=O)n(C)c3ccccc3c2cc1OC` here?
Answer: 0% (inactive)

Question: For `CC1C(=O)N(Cc2ccccc2)c2ccccc2N1C(=O)c1ccccc1` (centres undefined), which inhibition is on record?
Answer: 1.5% (inactive)

Question: How did the inhibition turn out when `Cc1ccc(-c2ccc(C3=CC(=O)CC(C)(C)C3=O)cc2)cc1` was run?
Answer: 4.5% (inactive)

Question: How did the inhibition turn out when `CCOC(=O)C1(C)CCCN(C(=O)c2ccc(F)c(Cl)c2)C1` (centres undefined) was run?
Answer: 16.4% (inactive)

Question: Which inhibition does the source give for `CCOC(=O)[C@@H]1[C@H]2COc3cc(OC)ccc3[C@@H]2N2C(=O)N(c3cccc(C)c3)C(=O)[C@@]12C` here?
Answer: 4.4% (inactive)

Question: For `C=C(C)CSc1nc(N)c2c3c(sc2n1)CCC3`, which inhibition is on record?
Answer: -0.3% (inactive)

Question: How did the inhibition turn out when `O=[N+]([O-])/C=C/c1ccc2c(ccn2Cc2ccccc2)c1` was run?
Answer: -5.7% (inactive)

Question: For `COC(=O)C1[C@H]2SC(C)(C)C(C(=O)OC)N2C(=O)N1Cc1nc2ccccc2s1` (some centres undefined), which inhibition is on record?
Answer: 4.5% (inactive)

Question: With `C=C1C(=O)OC2C1CCC(C)=CCCC1(C)OC21` (centres undefined) as the compound, how does the inhibition read?
Answer: -0.7% (inactive)

Question: How did the inhibition turn out when `O=C(Oc1ccc([N+](=O)[O-])cc1)c1ccc2ccccc2n1` was run?
Answer: 6.3% (inactive)

Question: `CCN(C[C@H]1N[C@@](CC)(C(=O)OC)[C@H]2C(=O)N(C)C(=O)[C@@H]12)C(=O)Nc1ccc(F)cc1` was tested. Which inhibition did it give?
Answer: 33.4% (active)

Question: `COc1ccc(CCN=C2SCC(=O)N2C)cc1OC` was tested. Which inhibition did it give?
Answer: 0.9% (inactive)

Question: With `CCOC(=O)c1c(/N=C/C2C(=O)CC(C)(C)CC2=O)sc(C)c1C` as the compound, how does the inhibition read?
Answer: -41.2% (inactive)

Question: Which inhibition does the source give for `COc1ccc(O)c(/C=N/N=C/c2cccc([N+](=O)[O-])c2)c1` here?
Answer: 6.7% (inactive)

Question: How did the inhibition turn out when `Cc1cccc(OCC(=O)NC2CC(C)(C)NC(C)(C)C2)c1` was run?
Answer: -1.1% (inactive)

Question: With `COc1cccc(NC(=O)N2CCC(NC(=O)C(Cc3cccc(C)c3)NC(C)=O)CC2)c1` (centres undefined) as the compound, how does the inhibition read?
Answer: 9.8% (inactive)

Question: For `COc1cc(/C=N\NC(=O)CNC(=O)c2cccc([N+](=O)[O-])c2)ccc1O`, which inhibition is on record?
Answer: 21.9% (active)

Question: With `CC[C@@]1(C(=O)OC)N[C@H](CN(C)C(C)=O)[C@@H]2C(=O)N(C)C(=O)[C@@H]21` as the compound, how does the inhibition read?
Answer: -0.8% (inactive)

Question: `CC1OC2C(OC1C)N(S(C)(=O)=O)CCN2S(C)(=O)=O` (centres undefined) was tested. Which inhibition did it give?
Answer: -3.5% (inactive)

Question: How did the inhibition turn out when `CC1C(C)N(C(=O)CCl)c2ccccc2N1C(=O)CCl` (centres undefined) was run?
Answer: 27.7% (active)

Question: `O=S(=O)(c1ccc(Br)cc1)c1nc(-c2ccccc2)oc1N1CCOCC1` was tested. Which inhibition did it give?
Answer: 0.9% (inactive)

Question: `O=C(Nc1ccccc1C(=O)NCC1CCCO1)c1ccccc1F` (centres undefined) was tested. Which inhibition did it give?
Answer: 20.7% (inactive)

Question: Which inhibition does the source give for `O=C(CCl)NNc1cccc(Cl)n1` here?
Answer: 5.6% (inactive)

Question: For `CCOc1ccc(N(CC(=O)NCCOc2ccccc2OC)S(=O)(=O)c2ccccc2)cc1`, which inhibition is on record?
Answer: -4.4% (inactive)

Question: `COc1ccc(-c2c(C#N)cnc(C)c2C)c(O)c1OC` was tested. Which inhibition did it give?
Answer: 37.9% (active)

Question: For `CC(=O)c1c(N)n(C)c(=O)n(C)c1=O`, which inhibition is on record?
Answer: 5.8% (inactive)

Question: For `CCc1ccnc(NC(=O)Nc2ccc(OCc3ccccc3)cc2)c1`, which inhibition is on record?
Answer: 2.7% (inactive)

Question: `COc1ccc(OC)c(S(=O)(=O)Nc2c(C)nn(C)c2C)c1` was tested. Which inhibition did it give?
Answer: 16.5% (active)

Question: `CN(Cc1ccccc1)C(=O)C1CCCN(c2ncnc3c2nc2n3CCCCC2)C1` (centres undefined) was tested. Which inhibition did it give?
Answer: 10% (inactive)

Question: With `CCc1ccc(Nc2n[n+](-c3ccccc3)c(-c3cccc(Cl)c3Cl)s2)cc1` as the compound, how does the inhibition read?
Answer: 7.2% (inactive)

Question: For `O=C(O)C1CCCN(CCC=C(c2ccccc2)c2ccccc2)C1` (centres undefined), which inhibition is on record?
Answer: 1.9% (inactive)

Question: How did the inhibition turn out when `COc1cccc(OC)c1C(=O)N1CCN(Cc2cccnc2)CC1` was run?
Answer: 1.8% (inactive)

Question: For `CCc1oc(-c2ccc(OC)cc2)c(C(=O)OCCCCCO)c1C(C)OCCO` (centres undefined), which inhibition is on record?
Answer: 23% (active)

Question: With `COc1cccc(N(C(=O)c2ccn[nH]2)C2(C(=O)Nc3c(C)cccc3C)CCCCC2)c1` as the compound, how does the inhibition read?
Answer: 20.6% (active)

Question: Which inhibition does the source give for `CC(=O)C1=CCC(c2ccccc2)N(S(=O)(=O)c2ccc(C)cc2)C1` (centres undefined) here?
Answer: -3.9% (inactive)

Question: How did the inhibition turn out when `COCCNC(=O)c1ccc2c(c1)ncn2-c1ccc(C)c(Cl)c1` was run?
Answer: 37.8% (active)

Question: `Cc1ccc(NC(=O)CCN2C(=O)c3ccccc3C2=O)cc1C` was tested. Which inhibition did it give?
Answer: 15.6% (inactive)

Question: With `CC(OC(=O)c1cccc(S(=O)(=O)N2CCOCC2)c1)C(=O)NCC1CCCCC1` (centres undefined) as the compound, how does the inhibition read?
Answer: 8.2% (inactive)

Question: With `COc1ccc(C2=Nn3c(nnc3-c3ccccc3OC)SC2)cc1OC1CCCC1` as the compound, how does the inhibition read?
Answer: 2.4% (inactive)

Question: For `CCCCn1nnnc1C(c1ccccc1)N1CCN(c2ccccc2OC)CC1` (centres undefined), which inhibition is on record?
Answer: -6.7% (inactive)
